The values that follow come from the supplement of paper PMC12632987.

Whole data set: some 2,300 sequences, median “median log2 fold change of GCK-ALFA target abundance (FLAG IP / Myc IP barcode read proportion)” near 0.095, cut for the lowest 2% near -0.47. The sample holds the lowest values, similar sequences and a random draw of the others, so the mix is not that of the screen.

The chains are these.
B1: LC3A_23_609 (protein)
chain: MYLIDFEVDLIGEPEEIEKIEKELLEALEEFLEENKDKIVDYEIEVEREELEDGRTYLSIRLKILIDGTREEAEALANEITTIASEIAPDAVISVEVEEV
B2: LC3A_147_509 (protein)
chain: YIVEIDIDLLVKNKVEEVKEKFKEIVEELKKKGYEVELEIEEEKIDENTYYVKVKITIKAETKEEAEEAANLTLDLLDKLEEELKEDILGSLISVEITEA
B3: LC3A_free_39_2183 (protein)
chain: SSEETKKLKEELLKLAEEEGEETKELAEKLIELIGEELERIKRLLELMKKLKEAGVDLKEALKEALELAEELKKKGKSKEEIAEAVLELMQDKYNLIPID
B4: LC3A_free_26_2149 (protein)
chain: DEFIDIVELDKAIDLLEELLKLLEENELASEEEKKLAKEALEEAKKETLESLKKALKLVEELLKLLKKNEKLPEETKKKLIKLAEEAIKHIKENIKIMES
B5: LC3A_3_1540 (protein)
chain: MDAAVAAALARLRAAGASAATLAAFEAAVAALRERGYDAALETLIAETDRLLGLSDALLLAFFEEVLELVETEDIDEEELIARIREIARTTLSEAEIEEL
B6: LC3A_28_1107 (protein)
chain: SSVDEENAKALAEAEKAAAAGEPAVITITVKSTDTQEDIDKKIETMEKIAEILKDVKDAAIIIDLDGEIPQEYLDKLADKGEEIEKKYPNITVIIALDEE
B7: LC3A_3_1662 (protein)
chain: AEELIEETLAWLREQGRSEETLEAAREAMTALKEKGYYEALETFAELLRELADLSDELLLELAEEVLELVETSDLDEESMTEEIREIARTIRSEAEIEEL
B8: LC3A_132_247 (protein)
chain: SEEELEKALEELKEILEKIVELLKAGKDPLPQIVKLEELAREIAKKLSLEETEKLVDEAIEYAEELFEKELDPNDEEARRTLDIIEMSLEGVLIEKELES
B9: LC3A_132_246 (protein)
chain: SEEEYKKALAELKEIIDKIVELLKEGKDPLPAIVELEEKAREIAEKLSLEETEKLVEETIEYAEKRFEEELDPNDEEARRTLDIIEMLLEGVLIEKELRS
B10: LC3A_132_248 (protein)
chain: SEEELKEALEELKEILEKIVEALKNGEDPLPLIVELEEKALEIAEKLSLEETEELIDEAKEYAEELFEEELDPNDEEARRTLDIIEMLLDGVLIEKELKS

This assay addresses MAP1LC3A, Q9H492. Put plainly: median log2 fold change of GCK-ALFA target abundance (FLAG IP / Myc IP barcode read proportion) (log2 ratio); each designed protein is fused to an ALFA-tag nanobody in HEK293 cells to bring the named protein to FLAG-tagged glucokinase (GCK); Myc marks an untargeted standard; higher = target protein stabilised (more abundant). Particulars: target protein: 3xFLAG-MCP-GCK-ALFA reporter; HEK293 landing pad (RPLP). On the procedure:
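LABEL-seq trans screen in HEK293 landing-pad cells. Each de novo designed 100-aa effector handle, binding the indicated effector (E3 ligase, DUB or autophagy protein), is fused to a constant NbALFA target handle and induced with 2 ug/mL doxycycline. A FLAG-MCP-GCK-ALFA target and a Myc-MCP standard reporter were transfected, and after 48 h circRNA barcodes were recovered by anti-FLAG and anti-Myc IP and sequenced. The value is the median across barcodes (at least 3 per design) of log2(FLAG/Myc read-proportion ratio), with the two transfection replicates pooled. Negative values mean degradation and positive values mean stabilisation of the target.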
As to B1, the “median log2 fold change” value was -0.664.
B2: the “median log2 fold change” value was -0.0549.
The value for B3 was 0.066; that for B4 was -0.0408.
Regarding B5, the “median log2 fold change” value came to 0.222.
The value for B6 was 0.154; that for B7 was -0.0559.
On to B8, for which the “median log2 fold change” value was -0.371.
For B9, the “median log2 fold change” value was -0.415.
With B10, the “median log2 fold change” value was -0.698.
